Screening results deposited in PubChem by several laboratories.
ALR H2O2 inh = blocks human ALR sulfhydryl oxidase activity; P55789; purified ALR, DTT oxidation, H2O2 HRP-luminol luminescence; inhibition, % (no concentration beside the values); 290,000 compounds, 3.8% hits;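 active = mean replicate inhibition above about 79%, with every replicate also reaching it, limit read from the data; inconclusive = only one of the two criteria met; inactive = mean below limit and not every replicate reaching it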
M18AAP inhibitor = blocks P. falciparum M18 aspartyl aminopeptidase | AID 1822 | 290,000 compounds, 1.2% hits | inhibition, % at 7.35 µM | recombinant PfM18AAP, H-Glu-NHMec fluorogenic cleavage;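 active = inhibition above the campaign mean inhibition over all tested compounds plus 3 SD, cut at about 28% in these data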
PolyA inhibitor = blocks polyadenylation in yeast reporter cells | S. cerevisiae SKY197-pL101 polyadenylation reporter, beta-gal luminescence; efflux-impaired pdr1/pdr3 knockout yeast; score 100 = 6 SD above DMSO | activity score, % at 12 µM | 300,000 compounds, 0.02% hits | AID 1875;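 active = lowest replicate activity score at least 50, where 100 means six control SD above control mean; inconclusive = lowest score under 50 but half or more replicates reach 50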;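 note: yeast exposed to compound for 9 h at 30 °C; higher score means more reporter readthrough which indicates perturbed polyadenylation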
CaV13 ICDI inh = Primary screen for inhibitors of IQ motif and Ca2+-dependent inactivation inhibitor domain binding in CACNA1D, Förster resonance energy transfer in living cells, … | HEK cells, CFP/YFP FRET ICDI-IQ, plate reader, 10 min; percent FRET-ratio fall versus neutral wells | inhibition, % at 12.3 µM | 340,000 compounds, 0.098% hits;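 active = mean replicate inhibition of at least 30% and at least 1% of replicates passing that level; inconclusive = only one of the two criteria is met; inactive = neither criterion is met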
IDE cell inh = inhibitors of human insulin-degrading enzyme in cells. inhibition, % at 5.59 µM. 320,000 compounds, 0.41% hits. AID 434962. HEK cells, FAbetaB cleavage, fluorescence polarization. P14735;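 active = percent inhibition above the average of all tested compounds plus 3 SD, set per screening campaign, cut at about 16% in these data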;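 note: IDE supplied by intact live HEK cells; FP after avidin binding of uncleaved biotin substrate so inhibition keeps polarization high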
IDE act = activators of human insulin-degrading enzyme in cells; activation, % at 5.96 µM; HEK cells, FAbeta-B cleavage, fluorescence polarization; 0% vehicle, 100% cell-free pure enzyme wells; P14735; 340,000 compounds, 0.073% hits;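 active = activation above the mean of all tested compounds plus 3 SD, set per screening campaign, cut at about 17% in these data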
A number is an active result. Hits are enriched below; roughly 4.1% of the tested compounds scored in any of these assays.

O=C(NNC(=O)c1sccc1-n1cccc1)c1ccc(Cl)cc1 was read as ALR H2O2 inh inactive, M18AAP inhibitor inactive, PolyA inhibitor inactive, CaV13 ICDI inh inactive, IDE cell inh inactive and IDE act inactive.
CC(=O)c1ccc(N2CCN(C(=O)CCS(=O)(=O)c3ccc4c(c3)CCN4C(C)=O)CC2)cc1 was read as ALR H2O2 inh inactive, M18AAP inhibitor inactive, PolyA inhibitor inactive, CaV13 ICDI inh inactive, IDE cell inh inactive and IDE act inactive.
Cc1ccc(CN2CCN(C(=O)CC(C)C)CC2)cc1 was read as ALR H2O2 inh inactive, M18AAP inhibitor inactive, PolyA inhibitor inactive, CaV13 ICDI inh inactive, IDE cell inh inactive and IDE act inactive.
Screening Cc1ccc(-n2c(SCC(=O)O)nc3sc4c(c3c2=O)C(C)CCC4)cc1 (stereo unspecified) returned ALR H2O2 inh 98, M18AAP inhibitor inactive, PolyA inhibitor inactive, CaV13 ICDI inh inactive, IDE cell inh inactive and IDE act inactive.
Screening Cc1cc(C)nc(Nc2ncc(O)n2-c2ccc(Br)cc2)n1 returned ALR H2O2 inh inactive, M18AAP inhibitor inactive, PolyA inhibitor inactive, CaV13 ICDI inh inactive, IDE cell inh inactive and IDE act inactive.
For O=S(=O)(Nc1ccc(N2CCCCC2)cc1)c1ccc(F)cc1 the results were ALR H2O2 inh 98, M18AAP inhibitor inactive, PolyA inhibitor inactive, CaV13 ICDI inh inactive and IDE cell inh inactive.
For COc1ccc(N(CC(=O)Nc2ccccc2C(F)(F)F)C2=NC3CS(=O)(=O)CC3S2)cc1 (stereo unspecified) the results were ALR H2O2 inh 97, M18AAP inhibitor inactive, PolyA inhibitor inactive, CaV13 ICDI inh inactive, IDE cell inh inactive and IDE act inactive.
For CCOc1ccc(N(CC(=O)Nc2cccc(Cl)c2)S(=O)(=O)c2c(C)noc2C)cc1 the results were ALR H2O2 inh 96.8, M18AAP inhibitor inactive, PolyA inhibitor inactive, CaV13 ICDI inh inactive, IDE cell inh inactive and IDE act inactive.
`O=C(COC(=O)/C=C/c1ccccc1Cl)NC1CC1` gave CaV13 ICDI inh inactive.
For c1cc(N2CCCCC2)nc(N2CCCCC2)n1 the results were CaV13 ICDI inh inactive and IDE act inactive.
Screening O=S(=O)(Nc1ccc(N2CCOCC2)cc1)c1ccccc1 returned ALR H2O2 inh 99, M18AAP inhibitor inactive, PolyA inhibitor inactive, CaV13 ICDI inh inactive, IDE cell inh inactive and IDE act inactive.
`COc1ccc(-c2[nH]ncc2CN2CCC(OCc3cccnc3)CC2)c(F)c1` gave ALR H2O2 inh inactive, M18AAP inhibitor inactive, PolyA inhibitor inactive, CaV13 ICDI inh inactive, IDE cell inh inactive and IDE act inactive.
For Cc1[nH]c(C)c(S(=O)(=O)NCc2ccc(N(C)C)cc2)c1C(=O)N1CCCC1 the results were ALR H2O2 inh 98, M18AAP inhibitor inactive, PolyA inhibitor inactive, CaV13 ICDI inh inactive, IDE cell inh inactive and IDE act inactive.
O=C(O)[C@@H]1CCCN1C(=O)c1ccccc1N1C(=O)[C@@H]2Cc3c([nH]c4ccccc34)C(c3cccc(Cl)c3)N2C1=O (stereo partly specified) was read as ALR H2O2 inh 97, M18AAP inhibitor inactive, PolyA inhibitor inactive, IDE cell inh inactive and IDE act inactive.
Screening O=C1c2cccc3c([N+](=O)[O-])ccc(c23)C(=O)N1c1ccccn1 returned ALR H2O2 inh inactive, M18AAP inhibitor inactive, PolyA inhibitor inactive, CaV13 ICDI inh inactive, IDE cell inh inactive and IDE act inactive.
For CCn1c(C)nc2cc(C(=O)NNS(=O)(=O)c3ccc(C)c(C)c3)ccc21 the results were ALR H2O2 inh 81.0, M18AAP inhibitor inactive, PolyA inhibitor inactive, IDE cell inh inactive and IDE act inactive.
`COc1ccc(C2c3sc(=O)[nH]c3SC3C4CCC(C4)C23)cc1OC` (stereo unspecified) gave ALR H2O2 inh inactive, M18AAP inhibitor inactive, PolyA inhibitor inactive, CaV13 ICDI inh inactive, IDE cell inh inactive and IDE act inactive.
`CCNC(=S)Nc1ccc(N(c2ccccc2)C(C)C)cc1` gave ALR H2O2 inh inactive, M18AAP inhibitor inactive, PolyA inhibitor inactive, CaV13 ICDI inh inactive, IDE cell inh inactive and IDE act inactive.
`NS(=O)(=O)c1ccc(N/N=C/c2ccc(O)c(O)c2O)c([N+](=O)[O-])c1` gave M18AAP inhibitor 50, CaV13 ICDI inh inactive and IDE act inactive.
Screening O=C1COc2ccc(S(=O)(=O)CCC(=O)N3CCN(c4ccccc4)CC3)cc2N1 returned ALR H2O2 inh 98.4, M18AAP inhibitor inactive, PolyA inhibitor inactive, CaV13 ICDI inh inactive, IDE cell inh inactive and IDE act inactive.
For CCN(CCCNC(=O)CC(C(=O)N1CCc2ccccc21)n1ccnc1)c1ccccc1 (stereo unspecified) the results were ALR H2O2 inh 99, M18AAP inhibitor inactive, PolyA inhibitor inactive, CaV13 ICDI inh inactive, IDE cell inh inactive and IDE act inactive.
Screening Cc1c(N=Cc2cc(Br)cc(Br)c2O)cccc1C(=O)O returned ALR H2O2 inh 98, M18AAP inhibitor 34, PolyA inhibitor inactive, IDE cell inh inactive and IDE act inactive.
`O=c1cc(-c2cccc([N+](=O)[O-])c2)[nH][nH]1` gave ALR H2O2 inh 82, M18AAP inhibitor inactive, PolyA inhibitor inactive, CaV13 ICDI inh inactive, IDE cell inh inactive and IDE act inactive.
Cc1nn(C)c(Cl)c1CN1CCCC(CO)(Cc2ccccc2)C1 (stereo unspecified) was read as ALR H2O2 inh inactive, M18AAP inhibitor inactive, PolyA inhibitor inactive, CaV13 ICDI inh inactive, IDE cell inh inactive and IDE act inactive.
Screening O=C(COC(=O)c1ccc2c(c1)C(=O)N(Cc1ccco1)C2=O)NCC(F)(F)F returned ALR H2O2 inh inactive, M18AAP inhibitor inactive, PolyA inhibitor inactive, CaV13 ICDI inh inactive, IDE cell inh inactive and IDE act inactive.
For COc1ccc(/C=C\C(=O)c2c(O)ccc3c(C)cc(=O)oc23)cc1 the results were ALR H2O2 inh 97, M18AAP inhibitor inactive, PolyA inhibitor inactive, IDE cell inh inactive and IDE act inactive.
For COC(=O)C1=C(C)N(Cc2cccc(C(F)(F)F)c2)C(=NCc2ccc(C(F)(F)F)cc2)NC1c1cccc(F)c1 (stereo unspecified) the results were CaV13 ICDI inh inactive.
`C=CCOc1c(Cl)cc(CNc2nccs2)cc1OC` gave ALR H2O2 inh inactive, M18AAP inhibitor inactive, PolyA inhibitor inactive, CaV13 ICDI inh inactive, IDE cell inh inactive and IDE act inactive.
Screening OCCCNC(=S)Nc1ccc(Oc2ccccc2)cc1 returned M18AAP inhibitor inactive, PolyA inhibitor inactive, CaV13 ICDI inh inactive, IDE cell inh inactive and IDE act inactive.
Screening COc1ccc(CCNC(=O)CSc2nnc(-c3ccccc3)c3ccccc23)cc1OC returned ALR H2O2 inh 96, M18AAP inhibitor inactive, PolyA inhibitor inactive, CaV13 ICDI inh inactive, IDE cell inh inactive and IDE act inactive.
For CCN(CC)c1ccc(/C=N/NC(=O)CNC(=O)/C=C/c2ccco2)cc1 the results were M18AAP inhibitor inactive, PolyA inhibitor inactive, CaV13 ICDI inh inactive, IDE cell inh inactive and IDE act inactive.
